The text below walks through data of the antibiotic and cytotoxicity screens of Wong et al. (2023).

Among all 39,000 compounds or so, about 3,300 (8.5%) were called active. The sample as a whole holds a higher share of actives than the screen did.

The experiment concerns HepG2. As to the kind of experiment: cytotoxicity call (relative viability < 0.9). As to conditions: 10 µM.
With `CC(=O)O[C@H]1C(=O)[C@]2(C)[C@@H](O)C[C@H]3OC[C@@]3(OC(C)=O)[C@@H]2[C@H](OC(=O)c2ccccc2)[C@]2(O)C[C@H](O)C(C)=C1C2(C)C`, the cytotoxicity call is “active”.

For `N[C@@H](C(=O)O)c1nn[nH]n1`, the cytotoxicity call was “inactive”.

Take `COC(=O)NC(=S)Nc1ccccc1NC(=S)NC(=O)OC`: the cytotoxicity call was “active”.

For the molecule `CN1C2CCC1CC(OC(=O)C(CO)c1ccccc1)C2.O=S(=O)(O)O` (stereo not drawn), the cytotoxicity call is “inactive”.

For the molecule `O=C1NC(=O)C(C2(O)C(=O)c3ccccc3C2=O)C(=O)N1`, the cytotoxicity call was “inactive”.

Turning to `O=C1[O][SbH]23[O]C(=O)C([O]2)C2[O][SbH]4([O]C(=O)C([O]4)C1[O]3)[O]C2=O`, the cytotoxicity call was “active”.

For `O=C1[O][Pt]2([NH][C@@H]3CCCC[C@H]3[NH]2)[O]C1=O`, the cytotoxicity call is “inactive”.

As for `O=c1ccc(=O)[nH][nH]1`, the cytotoxicity call is “inactive”.

In the case of `NCC(=O)Nc1ccc(Br)cc1C(=O)c1ccccc1`, the cytotoxicity call was “inactive”.

`COC(=O)C[C@@H](CN)c1ccc(Cl)cc1`: the cytotoxicity call was “inactive”.

For `O=c1n(Cl)c(=O)n(Cl)c(=O)n1Cl`, the cytotoxicity call was “inactive”.

On to `CN(C)C(=O)[C@H]1CCC2(CCNCC2)CO1`, for which the cytotoxicity call was “inactive”.

`CN(C)C(=O)[C@]1(Cc2ccccc2CN=[N+]=[N-])N=C(c2ccc(OCCCO)cc2)O[C@@H]1c1ccccc1N=[N+]=[N-]`: the cytotoxicity call is “inactive”.

As for `CS(=O)(=O)N1CCO[C@]2(COCCN(Cc3ccncc3)C2)C1`, the cytotoxicity call was “inactive”.

In the case of `O=C(C1CCCC1)N1C[C@@H]2CCNC[C@@H]21`, the cytotoxicity call was “inactive”.

With `N#C[C@H](O[C@@H]1O[C@H](CO)[C@@H](O)[C@H](O)[C@H]1O)c1ccc(O)cc1`, the cytotoxicity call was “inactive”.

Consider `CCCCCCCCCC(=O)O[C@@H]1[C@@H](C)[C@@]2(O)[C@@H](C=C(CO)C[C@]3(O)C(=O)C(C)=C[C@@H]23)[C@@H]2C(C)(C)[C@]12OC(=O)CCCCCCCCC`, for which the cytotoxicity call is “inactive”.

In the case of `N[C@@]1(C(=O)O)CC[C@H](C(=O)O)C1.N[C@]1(C(=O)O)CC[C@@H](C(=O)O)C1`, the cytotoxicity call was “inactive”.

As to `C[C@@H]1CN([C@@H](C)CO)C(=O)c2c(c3ccccc3n2C)-c2ccccc2CO[C@H]1CN(C)C(=O)Oc1ccccc1`, the cytotoxicity call is “inactive”.

`Cc1nccc2c1[nH]c1ccccc12` [listing 1 of 2 here]: the cytotoxicity call is “active”.

Consider `C=CCOC(=O)[C@@H]1[C@@H](C(=O)OC)N(C)[C@@H](c2ccccc2)[C@]12C(=O)Nc1ccc(I)cc12`, for which the cytotoxicity call was “inactive”.

As to `CN(C)C1=NC(=O)C2(CCNCC2)N1`, the cytotoxicity call is “inactive”.

As for `N#C[C@H]1NCc2cnnn2-c2ccccc21`, the cytotoxicity call was “inactive”.

Consider `CN1CCN([C@@H](CN)c2ccc3c(c2)OCO3)CC1`, for which the cytotoxicity call was “inactive”.

In the case of `O[C@H]1[C@H]2[C@H](O)CCCN2C[C@H]1O`, the cytotoxicity call was “inactive”.

In the case of `[N-]=[N+]=Nc1ccccc1C[C@@]1(C(=O)NCCN2CCOCC2)N=C(c2ccc(OCCCO)cc2)O[C@@H]1c1ccccc1N=[N+]=[N-]`, the cytotoxicity call was “inactive”.

As for `COc1cc2c(cc1C=O)OCO2`, the cytotoxicity call was “inactive”.

Consider `N#Cc1cccnc1`, for which the cytotoxicity call was “inactive”.

For the molecule `CC(C)[C@H](N)C(=O)N1CCC[C@H]1B(O)O`, the cytotoxicity call is “inactive”.

As to `C=C(C)C1Cc2c(ccc3c2OC2COc4cc(OC)c(OC)cc4C2C3=O)O1` (stereo not drawn), the cytotoxicity call was “active”.

As for `O=C1CO[C@H]2CNC[C@@H]2N1CC1CCCC1`, the cytotoxicity call was “inactive”.

Regarding `COc1cc(OC)c(OC)cc1C=O`, the cytotoxicity call is “active”.

Turning to `C[C@@H](N)Cc1cccc(O)c1`, the cytotoxicity call was “inactive”.

For `CC[C@@H](C)C(=O)O[C@H]1[C@H](O)[C@H]2[C@@H](CN3C[C@@H](C)CC[C@@H]3[C@@]2(C)O)[C@H]2C[C@]34O[C@]5(O)[C@@H](OC(=O)[C@@](C)(O)[C@@H](C)O)CC[C@@]3(C)[C@@H]5[C@@H](OC(C)=O)[C@@H](OC(C)=O)[C@@H]4[C@@]21O`, the cytotoxicity call was “active”.

For the molecule `N[C@@H](C(=O)O)c1cc(=O)[nH]o1`, the cytotoxicity call was “inactive”.

Turning to `COc1cc2c(cc1OC)C1C(=O)c3ccc4oc(C(C)C)cc4c3OC1CO2` (stereo not drawn), the cytotoxicity call was “active”.

Turning to `CC(=O)O[C@H]1C[C@H](O[C@H]2[C@@H](O)C[C@H](O[C@H]3[C@@H](O)C[C@H](O[C@H]4CC[C@@]5(C)[C@@H](CC[C@H]6[C@@H]5C[C@@H](O)[C@]5(C)[C@@H](C7=CC(=O)OC7)CC[C@]65O)C4)O[C@@H]3C)O[C@@H]2C)O[C@H](C)[C@H]1O[C@@H]1O[C@H](CO)[C@@H](O)[C@H](O)[C@H]1O`, the cytotoxicity call is “active”.

For the molecule `COc1ccc(OC(=O)N(C)C[C@@H]2OCc3ccccc3-c3c(n(C)c4ccccc34)C(=O)N([C@@H](C)CO)C[C@@H]2C)cc1`, the cytotoxicity call was “inactive”.

On to `CC[C@@H](C)C(=O)O[C@H]1[C@H](O)[C@H]2[C@@H](CN3C[C@@H](C)CC[C@@H]3[C@@]2(C)O)[C@H]2C[C@]34O[C@]5(O)[C@@H](OC(=O)[C@@](C)(O)CC)CC[C@@]3(C)[C@@H]5[C@@H](OC(C)=O)[C@@H](OC(C)=O)[C@@H]4[C@@]21O`, for which the cytotoxicity call was “inactive”.

For the molecule `COc1cc2c(c(OC)c1OC)-c1ccc(O)c(=O)cc1C(NC(C)=O)CC2` (stereo not drawn), the cytotoxicity call is “inactive”.

Regarding `C=CCc1ccc2c(c1)OCO2`, the cytotoxicity call is “active”.

For `CC(=O)Nc1ccc(CCN)cc1`, the cytotoxicity call was “inactive”.

In the case of `CC[n+]1c(-c2ccccc2)c2cc(N)ccc2c2ccc(N)cc21.[Br-]`, the cytotoxicity call was “active”.

As for `CN1C[C@@H](C(=O)O)CN2CCN(C(=O)c3ccncc3F)C[C@@H]2C1`, the cytotoxicity call was “inactive”.

As for `C[C@H](CO)N1C[C@H](C)[C@H](CN(C)C(=O)Oc2cccc3ccccc23)OCc2cn(nn2)CCCC1=O`, the cytotoxicity call is “inactive”.

Consider `CN1CCN(Cc2ccc[nH]2)CC1`, for which the cytotoxicity call was “inactive”.

As for `CO[C@H]1[C@H](O)[C@@H](O[C@H]2[C@@H](C)O[C@@H](O[C@H]3[C@H](C)O[C@H](O[C@H]4CC[C@@]5(C)[C@@H](CC[C@@]6(O)[C@@H]5C[C@@H](O)[C@]5(C)[C@]6(O)CC[C@@]5(O)[C@@H](C)O)C4)C[C@@H]3OC)C[C@H]2OC)O[C@@H](C)[C@H]1O`, the cytotoxicity call was “inactive”.

As to `CCN1C[C@]2(OC(=O)c3ccccc3NC(C)=O)CC[C@@H](OC)[C@@]34[C@H]5C[C@@H]6[C@@H](OC)C[C@](O)([C@@H](C[C@@H]23)[C@@H]14)[C@]5(O)[C@H]6OC`, the cytotoxicity call was “inactive”.

`CC[C@@H](C)C(=O)O[C@@H]1C[C@@]2(C)[C@H](c3ccoc3)OC(=O)C[C@]23O[C@@]2(C)O[C@]34[C@H](OC(=O)C(C)C)[C@@]3(O)[C@@H](OC(=O)[C@@]5(C)O[C@@H]5C)[C@@]5(C)C[C@]3(O)[C@@](C)([C@H]5CC(=O)OC)[C@@]14O2`: the cytotoxicity call was “inactive”.

`COC(=O)[C@@]1(Cc2ccccc2N=[N+]=[N-])N=C(c2ccc(OCCCO)cc2)O[C@H]1c1ccccc1N=[N+]=[N-]`: the cytotoxicity call was “inactive”.

Consider `CO[C@H]1C[C@H](O[C@H]2CC[C@]3(C=O)[C@H]4CC[C@]5(C)[C@@H](C6=CC(=O)OC6)CC[C@]5(O)[C@@H]4CC[C@]3(O)C2)O[C@H](C)[C@H]1O`, for which the cytotoxicity call is “active”.

With `[N-]=[N+]=Nc1ccccc1C[C@@]1(C(=O)NCc2ccccc2)N=C(c2ccc(OCCCO)cc2)O[C@@H]1c1ccccc1N=[N+]=[N-]`, the cytotoxicity call was “inactive”.

Regarding `N#CCCN1CCCC2(CCCC2)C1`, the cytotoxicity call is “inactive”.

On to `COc1ccc2c3c([nH]c2c1)C(C)=NCC3`, for which the cytotoxicity call was “inactive”.

On to `NC(=O)c1cn([C@H]2O[C@@H](CO)[C@H](O)[C@@H]2O)c2ncnc(N)c12`, for which the cytotoxicity call is “active”.

As for `Cc1nccc2c1[nH]c1cc(O)ccc12` [listing 1 of 2 here], the cytotoxicity call is “inactive”.

For `Cc1cc(O)ccc1Cl`, the cytotoxicity call was “active”.

As to `CCN(CC)C1CCCCC1`, the cytotoxicity call is “inactive”.

As for `CC1(C)C(O)CC(O)C2(C)C1CC(=O)C1(C)C2CCC2(C)C(c3ccoc3)OC(=O)C3OC321` (stereo not drawn), the cytotoxicity call was “inactive”.

With `CN1C(=O)N(C)C2C1N(C)C(=O)N2C` (stereo not drawn), the cytotoxicity call was “inactive”.

For `CC1CCC2(NC1)OC1CC3C4CCC5CC(O)CCC5(C)C4CCC3(C)C1C2C.Cl` (stereo not drawn), the cytotoxicity call is “inactive”.

Regarding `NCCc1cccc(O)c1`, the cytotoxicity call is “inactive”.

Regarding `Cn1ncnc2c(=O)n(C)c(=O)nc1-2`, the cytotoxicity call is “active”.

For `Cc1nc(N)sc1CCN`, the cytotoxicity call is “inactive”.

As to `COc1cccc(C2(O)CCCCC2CN(C)C)c1.Cl` (stereo not drawn), the cytotoxicity call was “inactive”.

For the molecule `C=CCC1(O)CCC2C3CCC4=CC(=O)CCC4=C3C=CC21C` (stereo not drawn), the cytotoxicity call was “inactive”.

As for `CC=C(C)C(=O)OC1CCC2(C)C3CCC4C5(O)CC(O)C6(O)C(CN7CC(C)CCC7C6(C)O)C5(O)CC42OC13O.Cl` (stereo not drawn), the cytotoxicity call was “inactive”.

For `CCC(N)C(O)c1ccc(O)c(O)c1.Cl` (stereo not drawn), the cytotoxicity call was “active”.

Take `C[C@H]1C[C@@H]2CNC[C@@H]2O1`: the cytotoxicity call is “inactive”.

Take `C=C1[C@H]2CC[C@H]3[C@]4(C)C[C@H](O[C@H]5O[C@@H](CO)[C@@H](OS(=O)(=O)O)[C@H](OS(=O)(=O)O)[C@H]5OC(=O)CC(C)C)C[C@@H](C(=O)O)[C@H]4CC[C@]3(C2)[C@H]1O`: the cytotoxicity call was “inactive”.

For `CO[C@@H]1C=C[C@@H]2[C@H]1N2CCO` (stereo partly drawn), the cytotoxicity call is “inactive”.

For `CC1(C)C(O)CC(=O)C2(C)C1CC(=O)C1(C)C2CCC2(C)C(c3ccoc3)OC(=O)C3OC321` (stereo not drawn), the cytotoxicity call was “inactive”.

`O=C([C@H]1CCCO1)N1CCCN2CCC[C@H]2C1`: the cytotoxicity call was “inactive”.

In the case of `CN1[C@@H]2CC[C@@H]1CC(N)C2` (stereo partly drawn), the cytotoxicity call is “inactive”.

`Cc1ccc(OC(=O)N(C)C[C@H]2OCc3ccccc3-c3c(n(C)c4ccccc34)C(=O)N([C@@H](C)CO)C[C@H]2C)cc1`: the cytotoxicity call was “inactive”.

For `N#Cc1nn(-c2c(Cl)cc(C(F)(F)F)cc2Cl)c(N)c1S(=O)C(F)(F)F` (stereo not drawn), the cytotoxicity call was “active”.

For the molecule `CC(=O)O[C@@]12CO[C@@H]1C[C@H](O)[C@@]1(C)C(=O)[C@H](O)C3=C(C)[C@@H](OC(=O)[C@H](O)[C@@H](NC(=O)c4ccccc4)c4ccccc4)C[C@](O)([C@@H](OC(=O)c4ccccc4)[C@H]21)C3(C)C`, the cytotoxicity call is “active”.

Consider `NC(=O)[C@H]1CNC(=O)C1`, for which the cytotoxicity call is “inactive”.

In the case of `CC[C@@H](C)NC=C1C(=O)NC(=O)NC1=O`, the cytotoxicity call was “inactive”.

For the molecule `O=C1CC[C@@H]2NCC[C@H]2N1`, the cytotoxicity call is “inactive”.

On to `Cn1cc(C(=O)Nc2nn[nH]n2)c2ccccc21`, for which the cytotoxicity call was “inactive”.

Consider `C1CCC(NC2CCCCC2)CC1`, for which the cytotoxicity call is “inactive”.

In the case of `C[C@@H]1C(=O)NC[C@@H]2CN(CC3CC3)C[C@@H]21`, the cytotoxicity call was “inactive”.

As for `C[N+](C)(C)CCCCCCCCCC[N+](C)(C)C.[Br-].[Br-]`, the cytotoxicity call is “inactive”.

Regarding `CC(C)c1cc2c(c(O)c1O)C1(C(=O)O)CCCC(C)(C)C1CC2` (stereo not drawn), the cytotoxicity call is “inactive”.

Take `CCC(C)C(=O)OC1CC2(C)C(c3ccoc3)OC(=O)CC23OC2(C)OC34C(OC(C)=O)C3(O)C(OC(=O)C5(C)OC5C)C5(C)CC3(O)C(C)(C5CC(=O)OC)C14O2` (stereo not drawn): the cytotoxicity call is “inactive”.

As to `O=C(O)c1cc(Cl)ccc1Cl`, the cytotoxicity call is “inactive”.

For the molecule `NCCc1c[nH]c2ccc(C(N)=O)cc12`, the cytotoxicity call is “inactive”.

As to `CCN1CCN(c2nc([N+](=O)[O-])nn2C)CC1`, the cytotoxicity call is “inactive”.

As to `CC(=O)Oc1ccc(C=Cc2cc(OC(C)=O)cc(OC(C)=O)c2)cc1`, the cytotoxicity call is “inactive”.

For the molecule `NC(=O)c1cn([C@@H]2O[C@H](CO)[C@@H](O)[C@H]2O)c2ncnc(N)c12`, the cytotoxicity call was “active”.

With `CCOCC(=O)N1CC[C@H]2CNC[C@H]21`, the cytotoxicity call was “inactive”.

Regarding `COCC(=O)N1[C@@H]2Cn3c(ccc(C4=CCCC4)c3=O)[C@H]1[C@@H](C(=O)OC)[C@@H]2CO`, the cytotoxicity call is “inactive”.

With `C1CC2(CCN1)OCCO2`, the cytotoxicity call is “inactive”.

On to `NCCc1nnc2n1CCCCC2`, for which the cytotoxicity call was “inactive”.

As to `COC12CC(COC(=O)c3cncc(Br)c3)CN(C)C1Cc1cn(C)c3cccc2c13` (stereo not drawn), the cytotoxicity call was “active”.

As for `CC(C)(C)[C@@]1(O)C[C@H]2OC(=O)C[C@]23C(=O)O[C@H]2OC(=O)[C@@H](O)[C@]231`, the cytotoxicity call was “inactive”.

As to `CN1CCc2cc([C@H](CN)N(C)C)ccc21`, the cytotoxicity call is “inactive”.

Consider `COC(=O)[C@@H]1[C@@H](CO)[C@@H]2Cn3c(cccc3=O)[C@H]1N2C(=O)C1CC1`, for which the cytotoxicity call is “inactive”.

Turning to `Cc1o[nH]c(=O)c1C[C@@H](N)C(=O)O`, the cytotoxicity call is “inactive”.

With `CCC(c1cccc(O)c1)C(C)CN(C)C.Cl` (stereo not drawn), the cytotoxicity call was “inactive”.

In the case of `Cc1nccc2c1[nH]c1ccccc12` [listing 2 of 2 here], the cytotoxicity call was “inactive”.

Turning to `O=C(Cc1ccccc1)c1ccccc1`, the cytotoxicity call is “inactive”.

As for `Cc1nc[nH]c1CCN`, the cytotoxicity call was “inactive”.

As for `O=c1[n-]c(=O)n(Cl)c(=O)n1Cl.[Na+]`, the cytotoxicity call is “inactive”.

As for `O=c1[nH]oc2c1CCNC2`, the cytotoxicity call was “inactive”.

Turning to `C=CC1CN2CCC1CC2C(OC(=O)OCC)c1ccnc2ccc(OC)cc12` (stereo not drawn), the cytotoxicity call is “inactive”.

In the case of `NCCc1ccc([N+](=O)[O-])cc1`, the cytotoxicity call was “inactive”.

On to `COc1cc2c(cc1OC)C(C)NCC2` (stereo not drawn), for which the cytotoxicity call is “inactive”.

Turning to `C[N+](C)(C)CC(=O)[O-].Cl`, the cytotoxicity call was “inactive”.

Consider `Cc1nccc2c1[nH]c1cc(O)ccc12` [listing 2 of 2 here], for which the cytotoxicity call is “active”.

With `C=C1[C@@H](C)[C@H]2[C@H](Cc3ccccc3)NC(=O)[C@]23[C@H](OC(C)=O)/C=C/[C@](C)(O)C(=O)[C@@H](C)C/C=C/[C@H]3[C@@H]1O`, the cytotoxicity call was “active”.

Take `NCCc1cccs1`: the cytotoxicity call is “inactive”.

Take `NC(=O)C12CC(CN1)C2`: the cytotoxicity call is “inactive”.

For the molecule `Cc1ccc(OC(=O)N(C)C[C@H]2OCc3ccccc3-c3c(n(C)c4ccccc34)C(=O)N([C@H](C)CO)C[C@H]2C)cc1`, the cytotoxicity call is “inactive”.

Turning to `COc1ccc(C2(CN)CCOCC2)cc1`, the cytotoxicity call is “inactive”.

`COc1ccc(C=O)cc1`: the cytotoxicity call is “inactive”.

Turning to `C[C@H](CO)N1C[C@H](C)[C@@H](CN(C)C(=O)Oc2ccc3ccccc3c2)OCc2cn(nn2)CCCC1=O`, the cytotoxicity call is “inactive”.
